A549 tox = Nrf2 qHTS screen for inhibitors: counterscreen for cytotoxicity; A549 ARE-Fluc cells, CellTiter-Fluor viability, 18-24 h; Potency, µM (highest dose often 46 µM), inactives show top-dose activity change, negative = cytotoxicity, hits mostly inhibitors; hit rate 0.16% among 390,000; note: % is set by controls: 0 for no effect and ±100 for the full control effect
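A549 ARE-Fluc cells in 5% FBS OPTI-MEM, 5000 cells/well, rested 2 h then exposed to compounds in concentration-response for 18-24 h at 37 °C. Viability by CellTiter-Fluor fluorescence (Ex 405/Em 525) after 30 min; luciferase luminescence (BugLite, 15 min, RT) read afterwards.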
Nrf2 inh = Nrf2 qHTS screen for inhibitors. AID 504444, 2011. hit rate 2.1% among 360,000. Potency, µM (doses to about 46 µM), for inactives: top-dose activity change, negative = inhibition, usual class: inhibitors. A549 ARE-Fluc reporter, luciferase luminescence, 18-24 h; note: % is set by controls: 0 for no effect and ±100 for the full control effect; nearly all actives have a fitted effect of over 60% in size
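Nrf2 function is reported as luminescence of an ARE-controlled luciferase in A549 cells. Compounds were tested at several concentrations, and a CellTiter-Fluor read on the same wells flagged cytotoxicity.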
TrxR1 inh = qHTS Assay for Inhibitors of Mammalian Selenoprotein Thioredoxin Reductase 1 (TrxR1): qHTS. hit rate 1% among 390,000. Potency, µM (doses to about 114 µM), without a hit: top-dose activity change, negative = inhibition, actives largely listed as inhibitors. recombinant rTrxR1, NADPH fluorescence consumption, selenite substrate; note: % is set by controls: 0 for no effect and ±100 for the full control effect; nearly all actives have a fitted effect of over 65% in size
Target sequence (O89049 whole entry, looked up): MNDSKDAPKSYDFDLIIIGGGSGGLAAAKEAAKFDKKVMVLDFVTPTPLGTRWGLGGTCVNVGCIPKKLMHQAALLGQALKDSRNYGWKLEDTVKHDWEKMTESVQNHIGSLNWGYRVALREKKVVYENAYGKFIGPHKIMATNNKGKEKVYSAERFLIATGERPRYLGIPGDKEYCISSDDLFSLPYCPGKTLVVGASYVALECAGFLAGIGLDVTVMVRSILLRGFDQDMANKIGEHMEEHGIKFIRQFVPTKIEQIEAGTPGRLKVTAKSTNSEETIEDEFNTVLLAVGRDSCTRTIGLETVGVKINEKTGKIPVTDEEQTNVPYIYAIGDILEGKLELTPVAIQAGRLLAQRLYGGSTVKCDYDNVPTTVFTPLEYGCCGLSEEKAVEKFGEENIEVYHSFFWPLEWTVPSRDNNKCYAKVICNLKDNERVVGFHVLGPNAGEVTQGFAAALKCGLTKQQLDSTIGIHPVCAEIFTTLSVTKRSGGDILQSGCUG
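Rat TrxR1 (90 nM in the dispensed reagent) was pre-reduced with 400 uM NADPH for 5 min at room temperature, then incubated with compound for 15 min. After 400 uM selenite was added, NADPH fluorescence (Ex 340/Em 450 nm) was followed for 8 min.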
GALK inhibitor = qHTS Assay for Inhibitors of Human Galactokinase (GALK) | P51570 | Purified GALK, Kinase-Glo residual ATP luminescence | Potency, µM (series often up to 57.5 µM), for inactives: at the top dose activity change, negative = inhibition, most hits filed as inhibitors | hit rate 0.007% among 270,000 | AID 1868, 2009; note: % is set by controls: 0 for no effect and ±100 for the full control effect
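5 nM enzyme, 35 uM ATP, 100 uM galactose, 20 mM HEPES pH8.0, 5 mM MgCl2; 1 h RT; residual ATP by Kinase-Glo Plus luminescence, qHTS format.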
TrxR1 substrate = qHTS Assay for Substrates of Mammalian Selenoprotein Thioredoxin Reductase 1 (TrxR1): qHTS. Thioredoxin reductase 1, cytoplasmic (Rattus norvegicus), O89049. hit rate 0.01% among 390,000. Potency, µM (series often up to 114 µM), without a hit: at the top dose activity change, negative = substrate turnover. purified TrxR1 substrate turnover, NADPH consumption readout; note: % is set by controls: 0 for no effect and ±100 for the full control effect; nearly all actives have a fitted effect of over 50% in size
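Rat TrxR1, dispensed at 90 nM, was prereduced with 400 uM NADPH (final) for 5 min at ~22 deg C, then incubated with compound 15 min before 400 uM selenite. A first-read NADPH fluorescence drop versus no-compound background flagged substrates.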
Nrf2 ARE act = qHTS of Nrf2 Activators; hit rate 0.31% among 410,000; Potency, µM (doses to about 46.1 µM), without a hit: at the top dose activation, hits mostly activators; AREc32 ARE-luciferase reporter (MCF7-derived line), luminescence, 24 h; note: % of control where 0% means no effect; nearly all actives have a fitted effect of over 65% in size
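Steps: seed AREc32_Fluc cells (1000/well, 5% FBS OPTI-MEM); incubate overnight at 37 deg C; add 23 nL compound; incubate 24 hr; add Steady-Glo; hold 30 min RT; read luminescence.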
* = called active by the depositor; ? = inconclusive; nt = not tested or not shown; [ ] = dose if it differs, or a comment. Only some compounds are listed: those with a hit (about 3% of all), similar ones and a draw of the others. Calls come from the whole dose curve; as a rule, active = well fitted curve in the direction sought with a large enough effect; inconclusive = small, poorly fitted or top-dose-only effect, or another doubt; inactive = no such curve, though single readings can be large; an effect the other way counts as inactive or inconclusive. Potency is the fitted concentration of half-maximal effect.

SMILES | A549 tox | Nrf2 inh | TrxR1 inh | GALK inhibitor | TrxR1 substrate | Nrf2 ARE act
O=C(CCl)Nc1cc2[nH]c(=O)[nH]c2cc1Br | 23µM* | 21µM* | -31%[57.1 µM] | -8% | -1%[57.1 µM] | ?
CCN(Cc1ccccc1)S(=O)(=O)c1cc(C(=O)NCC2CCCCC2)ccc1OC | -22% | 12µM* | 8%[57.1 µM] | -1% | 4%[57.1 µM] | 0%
COc1ccc(C(c2c(C)[nH]n(C(N)=S)c2=O)C(C#N)C#N)cc1 (configuration not stated) | 2% | 17% | ? | -3% | -26%[11.4 µM] | 9%
c1cc(C(c2nnnn2C2CCCC2)N2CCOCC2)ccn1 (configuration not stated) | -5% | -13% | 14µM* | 1% | 7% | 0%
CC(C)c1ccc(NC(=O)C2CCN(S(=O)(=O)c3ccc(Br)s3)CC2)cc1 | -4% | -28% | 4% | nt | -6% | 0%
COc1ccc(NS(=O)(=O)c2cc(NC(=O)Cc3n[nH]c(=O)c4ccccc34)ccc2OC)cc1 | -1% | -7% | 2% | nt | -6% | 0%
COc1ccc(-c2ccc(NS(=O)(=O)c3cc(C)c(C)cc3C)cc2)nn1 | -3% | nt | 19%[57.1 µM] | nt | 1%[57.1 µM] | 0%
Oc1ccccc1C1C=C(c2ccc3c(c2)OCO3)NC(c2cccc(Cl)c2)N1 (configuration not stated) | 7% | 8% | -3% | nt | 0% | nt
CSc1nsc(N/N=C/c2ccccc2)c1C#N | -16% | -10% | 25%[57.1 µM] | -1% | 13%[57.1 µM] | 7%
Cc1cc(C)c2c(c1)C1C=CCC1C(C(=O)O)N2 (configuration not stated) | -15% | -4% | 1.4µM* | nt | 1% | nt
CSc1cccc(NC(=O)C2CCN(c3ncnc4c3nc3n4CCCCC3)CC2)c1 | 0% | 9% | 0% | nt | -7% | 0%
O=C(Cn1ncc(Cl)c(Cl)c1=O)N1CCOCC1 | ? | 87% | -1%[57.1 µM] | 7% | 7%[57.1 µM] | 11µM*
O=C/C(=C\Nc1ccccn1)c1nc2ccccc2o1 | 6% | ? | -1% | 0% | -7% | 13µM*
CCOc1ccc(NC(=O)C2CCN(S(=O)(=O)c3ccc4c(c3)NC(=O)C(C)S4)CC2)cc1 (configuration not stated) | -14% | 15µM* | 15% | 4% | 6% | 2%
Cc1ccc(NC(=O)Nc2nnc(SCC(=O)N3CCC(C)CC3)s2)cc1 | -16% | nt | 7%[57.1 µM] | nt | -4%[57.1 µM] | 1%
CCC(=NNC(=O)c1ccc2c(c1)nc(C)n2CC)c1cc(F)ccc1O | -7% | 6.5µM* | 11%[11.4 µM] | nt | 10%[57.1 µM] | 0%
CCOc1ccc(Nc2oc(-c3ccc(Cl)cc3)nc2C#N)cc1 | 21µM* | 2% | 13%[57.1 µM] | 0% | 15%[57.1 µM] | 3%
O=S(=O)(c1ccc(Cl)cc1)N1CCCC(c2nc(-c3ccc(F)cc3)no2)C1 (configuration not stated) | -4% | ? | 7% | nt | 2% | 0%
Cc1ccc(CS(=O)(=O)c2ncc(Cl)c(C(=O)Nc3ccc(OC(F)F)cc3)n2)cc1 | ? | ? | 28µM* | 2% | 0% | -2%
O=C1C(=O)C(c2ccc(O)cc2O)Oc2cc(O)cc(O)c21 (configuration not stated) | -11% | 7% | 4.5µM* | nt | -8% | nt
Cc1cc(-c2ccc(C)c(S(=O)(=O)N(C(C)C)C3CCCCC3)c2)on1 | -8% | ? | 5%[57.1 µM] | nt | -3%[57.1 µM] | 0%
Cc1nc(-c2ccc(S(=O)(=O)Nc3ccc(C)c(C)c3)s2)cs1 | 5% | -14% | nt | nt | nt | nt
O=C(COC(=O)c1c2c(nc3ccccc13)/C(=C/c1cccc([N+](=O)[O-])c1)CCC2)NC1CCS(=O)(=O)C1 (configuration not stated) | -4% | 23µM* | 10% | 1% | -4% | 1%[9.22 µM]
CCn1c2ccccc2c2cc(NC(=O)c3ccc(Br)o3)ccc21 | -10% | -27% | 18µM* | 0% | 8%[57.1 µM] | -1%
CCCCOc1ccc(S(=O)(=O)n2c(C)nc3ccccc32)cc1 | -18% | 7.3µM* | 25% | -5% | 8% | 0%
SMILES | A549 tox | Nrf2 inh | TrxR1 inh | GALK inhibitor | TrxR1 substrate | Nrf2 ARE act
O=C(NCCc1nc2ccccc2n1Cc1ccccc1F)c1ccc(F)cc1 | ? | 23µM* | 4% | nt | 1% | 4%
Cc1csc2c(N3CCN(C(=O)c4ccc(C(C)(C)C)cc4)CC3)ncnc12 | -2% | -23% | 12% | -3% | -5% | 7%
Cc1ccccc1NC(=O)c1c(C)[nH]c(=S)c(C#N)c1-c1ccco1 | 6% | 23% | ? | 4% | -7% | 0%
COCc1c(C(=O)OCC(=O)c2c(N)n(CC(C)C)c(=O)n(C)c2=O)oc2ccccc12 | -4% | 21µM* | 20% | 8% | 10% | -1%
CCN1C(=O)/C(=C\c2ccco2)C(C(=O)OC)=C1C | -5% | -12% | ? | -2% | -19% | 10µM*
Cc1ccc(OC(C)C(=O)N2CCN(CCc3ccccn3)CC2)cc1C (configuration not stated) | 5% | 12% | 23% | nt | 7% | -1%
CCN(CC)CCN(C(=O)/C=C/c1cccs1)c1nc2ccc(OC)cc2s1 | -12% | ? | 19% | nt | -1% | 0%
CCN(CC)S(=O)(=O)c1ccc(OC)c(NC(=O)/C=C/c2ccco2)c1 | 1% | 3% | 18µM* | 0% | -4% | ?
CCC(C)Sc1ccc(-c2nc3cnccn3c2NC2CCCCC2)cc1 (configuration not stated) | -29% | 23µM* | 17% | nt | 18% | -1%
CCc1ccc(OCC(=O)N(Cc2ccc(C)o2)C2CCS(=O)(=O)C2)cc1 (configuration not stated) | 7% | 13% | -17% | nt | 14% | 1%
Cc1cccc(N(C(=O)C(F)(F)F)C(C(=O)NC2CCCCC2)c2cccs2)c1 (configuration not stated) | -5% | 4% | 14%[57.1 µM] | -2% | 0%[57.1 µM] | 3%
Cc1ccc(OCC(=O)N2CCC(Cc3ccccc3)CC2)c([N+](=O)[O-])n1 | 1% | -11% | 35% | nt | 4% | 0%
CCc1nn(CC(=O)NCCCOC)c(=O)c2cc3ccccc3n12 | -1% | -4% | -7% | nt | 7% | -1%
CCC(C)NC(=O)c1ccc2c(c1)N=C(C)c1cc(C)ccc1S2 (configuration not stated) | 6% | -8% | -4% | nt | -4% | 0%
CCc1ccccc1NS(=O)(=O)c1ccc2c(c1)CC(=O)N2 | 8% | 4% | 0% | nt | -3% | 1%
CCOc1ccc(-c2cc(CCCC(=O)NCCc3cc(OC)c(OC)c(OC)c3)no2)cc1 | -4% | 15µM* | 3% | nt | 2% | -1%
